# Assay results reported in the supplement of paper PMC6555819.
# Tested on: PPARg:RXRa 30nM:10nM, anti-RXR (NR concentration 30 nM, RXRa partner concentration 10 nM)
# Experiment: PBM binding z-score (relative to random genomic background probes); higher = stronger binding; sequences stand for … in GC…GCGATTGACAGCGTAGAATGAAGG
# Method in brief: (§1)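 Antibodies against each partner of ligand-free nuclear receptor dimers (one per run) detected binding on custom Agilent 4×180K protein-binding microarrays after 1 h incubation. The double-stranded probes had 34-nt variable regions carrying direct-repeat seeds, single-nucleotide variants, half-site ablations and random human genomic background sequences. Binding z-scores, from regression-normalized fluorescence, use the random background probes as reference.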
row,Sequence,PBM binding z-score
1,TAGCCTAGGTCATTCAGGGGCCAGTTTAGAAAGC,0.497
2,CTCGAAAGGTCGTGCTCACGTGAGTATACCAAAC,0.773
3,GCTCGGAGGACAAGGTCAGAGCATTGTCCGTAGA,-0.55
4,TAGCCTAGGTCAGATCGGGCAAGTATACGCTATA,-0.284
5,CAAACTAGGTCAAGGTCATAGTCGGTTTGTGCCA,6.24
6,TTACCAAGGTGAAGGTCCTTGATCCCTCTGTAGA,0.878
7,CGAACGAGGGCATGAGTTGACAGCAAATGCCGAT,-0.213
8,ATCGAAAGGTCGAACGTGAGTATACCCACCCGAA,1.14
9,TCTGCTAGGTCAGCTGGTCAGCTAACGAGCTGCC,1.12
10,GATACAGGGTCAGCCAGAGGCCAGAGTATGGAAA,0.98
11,GCTATTAGTTGAAAGGGCAACCCAATGATTCTCG,1.81
12,GCGACTGGGGCATCAGCAGTTTACCATAACTTAA,-0.193
13,ATATGAAGGTTACATCCGGGTCATTCAGGCTATG,1
14,CGTCAAAGATCAACTAAGGTAACGTAAAGCACGC,0.274
15,AGATTGAGGTTAAGATCAGGGAAACAGAATACAT,0.935
16,GATACAGGGTCAAGGCCAGCGTACGCGTATTGAT,2.19
17,AGTACGAGGGCACGCTGAGTTGATAGCAGAGTAG,-0.181
18,TGAATGAGGTTAAAGATCCGGGAACGTGGCGTCG,1.55

# Tested on: PPARg:RXRa 90nM:30nM, anti-RXR (NR concentration 90 nM, RXRa partner concentration 30 nM)
# Experiment: as above
# Method in brief: as §1
row,Sequence,PBM binding z-score
1,CGTCCAAGGTCGTAGGAGGTCAGTGAAGACAGAT,1.32
2,TCTGCTAGGTCAACGATGATCAGCTAATCTGCTA,2.38
3,TCAAATAGGTAAAGGTGAAAGTCGAACGATATGA,4.99
4,TCTATTAGTTGATTAGGGCAACTGAAACAGCGGA,2.6
5,AGAATGAGGTAATACGTAGATCAGGGAAGAAAGT,0.757
6,ACTATTAGTTGACTTAGGACAACCGATACGACGC,0.273
7,AGTCAAAGTTCAGGACGAAGTAACGTAAAGCACG,3.86
8,TCTTGTAGATCAAGGGTTAAGAAAGCCGAAGCCT,7.18
9,CGAACTAGGTCGGAACAGGACAGTGAAGGATGAT,0.234
10,AGAACGAGGGCAATAAGTTGATAGCACGGGTGGC,0.217
11,AGAACGATGGCACGCTGAGTTGATAGCAGAGTAG,-0.443
12,GATACAGGGTCAGCTAGAGGACAGAGTATGGAAA,2.12
13,TCATATAGGTAAATGCTAGGTGAAAGTGCGATCT,3.81
14,GCTAGTTGGTCAGTAAAAGGTCAGACACCGGTCG,2.7
15,AGAATGAGGTTACCAAACATCAGGGAAACGCTTG,1.8
16,ACTCGGAAGACAAAGGTCAGAGCTACGCCAGTGA,4.83
17,ACAGACAGGTTAGTGAAGGTAACTCAGCTGGACG,0.0314
18,TCTATTAGTTGACTAGGGCAACCGAAACAGCGGA,3.07
19,ACTAGCAGGCCAAGTTTGGGTCACTTAAACAAAG,0.815
20,CCTACTGGGCCACGAAAGCTCATTGATTCAGTGA,0.162

row,Sequence,PBM binding z-score
1,ACTAGCAGGCCAGGTTTGGGTCACTCAAACAAAG,-0.199
2,TAGCCTACGTCAGATCGGGCCAGTATACGCTATA,-0.771
3,TAGCCTAGGTCATTCAGGGGCCAGTTTAGAAAGC,1.59
4,CTCGAAAGGTCGTGCTCACGTGAGTATACCAAAC,2.12
5,GCTCGGAGGACAAGGTCAGAGCATTGTCCGTAGA,0.636
6,TAGCCTAGGTCAGATCGGGCAAGTATACGCTATA,0.343
7,CAAACTAGGTCAAGGTCATAGTCGGTTTGTGCCA,8
8,TTACCAAGGTGAAGGTCCTTGATCCCTCTGTAGA,2.03
9,CGAACGAGGGCATGAGTTGACAGCAAATGCCGAT,0.897
10,ATCGAAAGGTCGAACGTGAGTATACCCACCCGAA,2.12
11,TCTGCTAGGTCAGCTGGTCAGCTAACGAGCTGCC,1.23
12,GATACAGGGTCAGCCAGAGGCCAGAGTATGGAAA,2.28
13,GCTATTAGTTGAAAGGGCAACCCAATGATTCTCG,3.88
14,GCGACTGGGGCATCAGCAGTTTACCATAACTTAA,0.414
15,ATATGAAGGTTACATCCGGGTCATTCAGGCTATG,1.58
16,CGTCAAAGATCAACTAAGGTAACGTAAAGCACGC,0.711
17,AGATTGAGGTTAAGATCAGGGAAACAGAATACAT,1.82
18,GATACAGGGTCAAGGCCAGCGTACGCGTATTGAT,4.12
19,AGTACGAGGGCACGCTGAGTTGATAGCAGAGTAG,0.652
20,TGAATGAGGTTAAAGATCCGGGAACGTGGCGTCG,2.9
